LMNA splice mod: modulators of lamin A splicing; Potency, µM (highest dose often 46.1 µM), usual class: inhibitors; AID 1487; 200,000 tested, 0.01% active; HeLa LMNA splicing GFP/RFP minigene ratio, 48 h; active = well fitted inhibition curve with a large enough effect in the signal ratio, with a control signal flat, not every such curve was filed as active; inconclusive = small, poorly fitted or top-dose-only effect, or effect the other way, or a change in a side signal; the % refers to the signal ratio
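S3 HeLa cells stably expressing lamin A-EGFP splicing minigene plus DsRed2, 600 cells/well, 48 h compound exposure at 37C. Laser-scanning cytometry; analysed as GFP (500-530 nm)/RFP (575-640 nm) total intensity ratio; 0.5% DMSO vehicle.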
HTT ATP protect: cytoprotection in Huntington HTT-Q103 PC12 cell model; PC12 HTT-Q103 induced, cytoprotection, ATP luminescence, 40 h; Potency, µM (top dose mostly 56.4 µM), actives largely listed as activators; 230,000 tested, 0.14% active; also: nearly all actives have a fitted effect of over 45% in size
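Huntington model: PC12 line, ecdysone-inducible HTTQ103 exon1–GFP, tebufenozide 100 nM. Test articles in a dose series. Endpoint luminescence from cellular ATP.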
HPGD inh: HPGD (human) dehydrogenase inhibition; Potency, µM, hits mostly inhibitors; 150,000 tested, 4.3% active; purified HPGD, NADH fluorescence kinetic, PGE2 substrate; active = well fitted inhibition curve with a large enough effect, not every such curve was filed as active; inconclusive = small, poorly fitted or top-dose-only effect, or another doubt; inactive = no such curve, though single readings can be large or run the other way
Target sequence (P15428 whole entry, looked up): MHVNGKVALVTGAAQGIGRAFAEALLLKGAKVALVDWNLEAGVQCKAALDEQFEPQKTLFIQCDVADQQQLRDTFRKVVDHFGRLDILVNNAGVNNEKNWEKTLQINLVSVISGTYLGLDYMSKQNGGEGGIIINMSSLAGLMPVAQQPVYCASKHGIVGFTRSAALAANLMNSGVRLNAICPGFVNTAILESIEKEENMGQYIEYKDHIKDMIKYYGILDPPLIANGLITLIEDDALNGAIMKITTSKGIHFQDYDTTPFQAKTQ
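NADH formation kinetics: reaction with 30 uM PGE2 and 1 mM NAD+ (final), 20 nM enzyme, Tris-HCl pH 8 with Tween 20, after 15 min compound preincubation at room temperature. Fluorescence change, last versus first of five reads.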
HttQ103 aggreg: mutant huntingtin aggregation inhibition; PC12 HttQ103-GFP aggregates, Acumen cytometry, 40 h; Potency, µM (doses to about 46.1 µM), most hits filed as inhibitors; 220,000 tested, 1.1% active; AID 1688; also: nearly all actives have a fitted effect of over 60% in size
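Aggregate formation scored by laser-scanning cytometer (488 excitation, 500–530 emission) in lysed PC12 cells expressing Q103-GFP after 100 nM tebufenozide induction; library tested in dose series, with ATPLite reagent added in the multiplex.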
ALDH1A1 block: inhibitors of human aldehyde dehydrogenase 1A1 | 220,000 tested, 7.3% active | AID 1030 | Potency, µM (doses to about 75.3 µM), hits mostly inhibitors | P00352 | Purified ALDH1A1, NADH fluorescence, propionaldehyde substrate; active = well fitted inhibition curve with a large enough effect, not every such curve was filed as active; inconclusive = small, poorly fitted or top-dose-only effect, or another doubt; inactive = no such curve, though single readings can be large or run the other way
Target sequence (P00352 whole entry, looked up): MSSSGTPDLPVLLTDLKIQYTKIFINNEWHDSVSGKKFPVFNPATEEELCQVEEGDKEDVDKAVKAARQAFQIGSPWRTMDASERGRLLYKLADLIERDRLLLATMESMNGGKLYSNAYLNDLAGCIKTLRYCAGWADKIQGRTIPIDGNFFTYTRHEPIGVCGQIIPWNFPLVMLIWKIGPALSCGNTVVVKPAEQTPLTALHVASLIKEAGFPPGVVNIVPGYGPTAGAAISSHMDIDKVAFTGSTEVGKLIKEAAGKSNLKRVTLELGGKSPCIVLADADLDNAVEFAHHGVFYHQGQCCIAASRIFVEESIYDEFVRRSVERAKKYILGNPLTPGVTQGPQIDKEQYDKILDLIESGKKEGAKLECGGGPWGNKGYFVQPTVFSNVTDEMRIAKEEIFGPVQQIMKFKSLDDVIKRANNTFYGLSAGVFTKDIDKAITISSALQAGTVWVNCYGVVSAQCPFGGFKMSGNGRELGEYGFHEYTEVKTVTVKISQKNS
Numbers stand for hits; n = inactive; u = inconclusive; x = no result given; [ ] = another dose, or the depositor's remark. The list is not random: actives were taken first. Their share in the collection is about 8.8%. Unless noted, calls follow the shape of the dose curve; as a rule, active = well fitted curve in the direction sought with a large enough effect; inconclusive = small, poorly fitted or top-dose-only effect, or another doubt; inactive = no such curve, though single readings can be large; an effect the other way counts as inactive or inconclusive.

SMILES | LMNA splice mod | HTT ATP protect | HPGD inh | HttQ103 aggreg | ALDH1A1 block
CCCOc1cccc(C(=O)NC(=S)Nc2cccc(NC(=O)c3ccccc3Cl)c2)c1 | n | n[10 µM] | n | n | 13µM
Clc1ccccc1-c1nnc2sc(-c3ccc(Br)o3)nn12 | u | n[0.074 µM] | n | n | u
COc1ccccc1NC(=O)c1cc2c(=O)n(Cc3cccs3)ccc2nc1C | n | x | x | x | x
Cc1csc(NC(=O)C2CC(=O)N(Cc3ccco3)C2)n1 (stereo not given) | n | 1.12µM | x | 0.631µM | n
Cc1c(C(=O)c2ccc(F)cc2)c2ccccn2c1CCc1ccccn1 | n | n | x | n | u
COC(=O)[C@H]1C[C@@H]1[C@H](NC(=O)c1ccccc1)c1ccccc1 | n | n | n | n | 8.9µM
COc1cccc(C2C(C#N)=C(N)OC3=C2C(=O)CC(c2ccco2)C3)c1OCc1ccc(F)cc1 (stereo not given) | n[0.0737 µM] | n | n | n | n
CN(C)c1ccc(C(c2ccc(N(C)C)cc2)c2ccc([N+](=O)[O-])cc2)cc1 | x | n[10 µM] | n | n[9.22 µM] | n[13.5 µM]
COc1ccc(N2C(=O)C3CC(C)=C(C)CC3C2=O)c(OC)c1 (stereo not given) | n | n[10 µM] | n | n | n
O=C(CN1CCN(c2ncc(C(F)(F)F)cc2Cl)CC1)NCCNc1ncc(C(F)(F)F)cc1Cl | n | n | n | u | u
Nc1c(-c2ccccc2Cl)cnn1-c1cccc([N+](=O)[O-])c1 | n | n | 14.1µM | n | n
O=C(CCSc1ccccc1)NCCSCc1ccco1 | n | n[10 µM] | x | n | 11µM
S=c1[nH]nc(COc2ccc(Cl)cc2)o1 | n | n | u | n | 3.55µM
CCOCCCn1c(SCC(=O)Nc2ccc(C)cc2)nc2ccccc2c1=O | n | x | x | x | x
O=c1c2ccccc2nc(N/N=C/c2c(O)ccc3ccccc23)n1O | u | n[10 µM] | 22µM | u | u
Cc1cc(NC(=S)N(CCN2CCCCC2)Cc2ccco2)ccc1Cl | u | n | x | u | 7.94µM
Cc1noc(C)c1CSc1nc2ccccc2n1CCc1ccccc1 | n | n[0.074 µM] | n | n | 28µM
O=C(CSc1ccc2ccccc2c1)NCCc1ccc(O)c(O)c1 | n | n | x | u | 25µM
COc1ccc(N(CC(=O)NCc2ccncc2)S(=O)(=O)c2ccc(C)c([N+](=O)[O-])c2)cc1 | x | n[10 µM] | x | n[9.22 µM] | x
COc1ccc(Cn2c(-c3ccc(OC)cc3)nc3c(c(=O)c4ccccc4n3C)c2=O)cc1 | n | n[10 µM] | n | n | 0.28µM
C[C@@H]1CC[C@H]2[C@H](C)C3[C@H](C[C@H]4[C@@H]5CC=C6C[C@@H](O)CC[C@@]6(C)[C@@H]5C[C@@H](O)[C@]34C)N2C1 (stereo not given in full) | x | x | n | x | n[13.5 µM]
Cc1ccc(C(=O)NCc2ccc(Cl)cc2)o1 | n | n | 14µM | n | n
S=c1[nH]nc(CCc2ccccc2)n1-c1ccccc1 | n | n[10 µM] | 15.8µM | n | u
CCOC(=O)C(=O)Nc1ccc(OCc2ccccc2)cc1 | n | n[10 µM] | x | n[9.22 µM] | 25µM
CCCOc1ccc(N2C(=O)CC(N(Cc3ccc(OC)cc3)C(=S)Nc3ccccc3)C2=O)cc1 (stereo not given) | n | n[10 µM] | n | n | n
SMILES | LMNA splice mod | HTT ATP protect | HPGD inh | HttQ103 aggreg | ALDH1A1 block
CCOCCn1c(SCc2ccc(C)cc2)nc2c1c(=O)[nH]c(=O)n2C | n | n | n | n | n
Cc1ccccc1C(=O)Nc1nnc(SC(C)C)s1 | x | n | x | n | 16µM
Cc1cc(C(=O)CSc2nnc(-c3ccccc3)n2Cc2ccc3c(c2)OCO3)c(C)n1C | n | n[0.074 µM] | n | n | n
Cc1ccc(-n2c(O)c(/C=N/NC(=O)C3COc4ccccc4O3)c3ccccc3c2=O)cc1 (stereo not given) | n | x | n | u | u
COc1ccc(N2CSC3=C(C#N)C(c4cc(OC)c(OC)cc4OC)CC(=O)N3C2)c(OC)c1 (stereo not given) | n | n | 10µM | n | 8.9µM
CC(O)/C=C/C1OC(=O)CC1Nc1ccc(C=O)cc1 (stereo not given) | x | n[10 µM] | x | n[9.22 µM] | 0.447µM
CNC(=S)N1CCN(C(c2ccccc2)c2ccccc2)CC1 | u | n[10 µM] | x | n[9.22 µM] | 2µM
CC(C)(C)C1CCc2sc(C(=O)NNC(=O)CCl)cc2C1 (stereo not given) | x | n | x | n | 3.2µM
O=C(NCC1CCCO1)c1ccc2c(c1)C(=O)N(C1CCCCC1)C2=O (stereo not given) | n | n | n | n | 8.9µM
c1ccc2c(c1)OCC(c1nnc3n1-c1ccccc1SC3)O2 (stereo not given) | n | n | 12.6µM | n | u
Cc1ccccc1C(=O)c1cccn1CC(=O)NCCN1CCN(c2cccc(C)c2C)CC1 | u | n | n | u | n
C/C(CC(=O)Nc1ccc(C)c(Cl)c1)=N\NC(=O)Cc1ccccc1 | n | n[10 µM] | n | n | u
CCC(Oc1ccccc1)C(=O)Nc1nnc(S(=O)(=O)N(CC)CC)s1 (stereo not given) | n | x | x | x | x
Cc1ccc(-c2nnn(CC(=O)NCCC3=CCCCC3)n2)cc1 | n | n[10 µM] | n | n | 28µM
CCOC(=O)c1c(NC(=O)C2=C(C)NC(=S)NC2c2ccc(CC)cc2)sc(C)c1C (stereo not given) | u | n[10 µM] | u | u | 28µM
CCN1CCN(C(=S)NC(C)c2ccccc2)CC1 (stereo not given) | n | n[10 µM] | n | n | 18.9µM
Cn1c(SCc2ccc(C(F)(F)F)cc2)nc2c([nH]c3ccccc32)c1=O | n | x | x | x | x
Nc1nnc(SCC(=O)c2ccc3ccccc3c2)s1 | n | n[10 µM] | 22.4µM | n[9.22 µM] | 8.91µM
Cn1ncc2c(Nc3cccc(F)c3)ncnc21 | n | x | x | x | x
CCc1ccc(NC(=O)c2c(C(=O)Nc3ccccc3)sc3nc(C)cc(=O)n23)cc1 | u | n[10 µM] | x | n | 0.891µM
O=C(COc1ccc(Br)cc1)OCc1nnc(-c2ccccc2)o1 | n | n[10 µM] | 28µM | n | n
CC(C)CCNC(=O)c1cc(Sc2ccc(F)cc2F)nc2ccccc12 | n | x | x | x | x
OC(CNCc1ccccc1)Cn1ccc2ccccc21 (stereo not given) | n | x | n | n | u
Cc1ccc(-c2noc(CCC(=O)N(C)c3ccccc3C)n2)cc1 | u | n | 14µM | u | n
COc1ccccc1/C=C1\S/C(=N/NC(=O)c2cccc(Br)c2)NC1=O | u | n | 11µM | 10µM | n
SMILES | LMNA splice mod | HTT ATP protect | HPGD inh | HttQ103 aggreg | ALDH1A1 block
CCOC(=O)c1ccc(NC(=O)CC2SCCNC2=O)cc1 (stereo not given) | u | n[0.074 µM] | n | n | 13µM
Cc1ccc2c(c1)C(=O)C(=O)N2CCCOc1ccccc1 | n | n[10 µM] | x | n[9.22 µM] | 0.11µM
Cc1ccc(C)c(N2CCN(S(=O)(=O)c3cnc(N)nc3)CC2)c1 | n | x | x | x | x
CCCn1cc(S(=O)(=O)c2cccc(Cl)c2)c(=O)c2cc(F)c(N3CCN(CC)CC3)cc21 | n | x | x | x | x
CCc1nc2ccc(C(=O)NCc3ccccc3C)cc2nc1CC | n | x | x | x | x
Cc1cccc2sc(NC(=O)CN(C)S(=O)(=O)c3cccs3)nc12 | u | n | n | 16µM | n
Cc1ccc(CSc2nnc(-c3ccco3)o2)cc1 | n | n | 25µM | n | n
CCOC(=O)c1c(NC(=O)CN2CCN(C(=O)c3ccco3)CC2)sc2c1CCCC2 | u | n[10 µM] | n | 25µM | 24µM
CCOC(=O)c1cc(-c2csc(-c3cccc(Cl)c3)n2)on1 | x | n[10 µM] | x | n[9.22 µM] | n
